Among the data in PubChem BioAssay (NCI) are growth values, retold here.

The panel holds about 83,000 compounds, 20% with a hit somewhere; the sample as a whole holds those more often.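 Cell lines were cultured in 96-well plates, exposed to a single compound concentration, and assessed for percent growth 48 hours later.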 Unmarked numbers belong to inactive results. Calls of active or inactive are those of the source. The calls were made as follows: active = growth percent below 10; inactive = the rest.

The subject of this assay is MDA-MB-231 breast. As to the kind of experiment: NCI-60 one-dose screen, 48 h (100 = growth as untreated, 0 = no growth, -100 = all killed). Particulars: 10 µM unless noted.
`N#Cc1nc(-c2ccccc2)oc1S(=O)(=O)N1CCOCC1`: the growth was 98.3%.

`CC(C)c1ccc(COCc2cc(CN3CCCC3)c(O)c3ncccc23)cc1`: the growth is 8.36% (active).

`Cc1cc(N)c2cc(NC(=O)/C=C\c3ccccc3Cl)ccc2n1`: the growth is -87.1% (active).

As for `COc1ccc(Cc2cc(-c3ccccc3)nn(Cc3ccccc3)c2=O)cc1OC`, the growth was 43.6%.

In the case of `O=C1/C(=C/c2ccc(F)cc2)COc2ccc(O)cc21`, the growth was 97.2%.

On to `CCOP(=O)(OCC)c1nc(-c2ccccc2)oc1NCc1cccnc1`, for which the growth is 108%.

For `C/C(=C(/c1ccc(Cl)cc1)c1ccc(OCCN2CCCC2)cc1)c1ccc(Cl)cc1`, the growth is 94%.

Consider `CC(C)=CCC[C@](C)(O)[C@H]1CC[C@]2(C)[C@@H]1CC[C@@H]1[C@@]3(C)Cc4nccnc4C(C)(C)[C@@H]3CC[C@]12C`, for which the growth was 74.4%.

In the case of `CC1=Nc2cnc(Nc3ccc(OCCN4CCCC4)cc3)nc2Nc2ccccc21`, the growth is 59.7%.
